Screen size: about 310,000 compounds; about 14,000 (4.5%) showed an effect of 50% or more. The effect is printed as a negative number. The sample holds strong results, similar compounds and a random draw of the others, so the mix is not that of the screen.
The molecules below were run against human ether-à-go-go-related gene (hERG) potassium channel (human, UniProt Q12809) (assay: primary screen, population patch clamp on CHO cells stably expressing hERG; higher = less effect of the substance).
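Further: peak tail current of the secondary pulse compared with the same well before compound.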

Chain of human ether-à-go-go-related gene (hERG) potassium channel (Q12809 whole entry, looked up): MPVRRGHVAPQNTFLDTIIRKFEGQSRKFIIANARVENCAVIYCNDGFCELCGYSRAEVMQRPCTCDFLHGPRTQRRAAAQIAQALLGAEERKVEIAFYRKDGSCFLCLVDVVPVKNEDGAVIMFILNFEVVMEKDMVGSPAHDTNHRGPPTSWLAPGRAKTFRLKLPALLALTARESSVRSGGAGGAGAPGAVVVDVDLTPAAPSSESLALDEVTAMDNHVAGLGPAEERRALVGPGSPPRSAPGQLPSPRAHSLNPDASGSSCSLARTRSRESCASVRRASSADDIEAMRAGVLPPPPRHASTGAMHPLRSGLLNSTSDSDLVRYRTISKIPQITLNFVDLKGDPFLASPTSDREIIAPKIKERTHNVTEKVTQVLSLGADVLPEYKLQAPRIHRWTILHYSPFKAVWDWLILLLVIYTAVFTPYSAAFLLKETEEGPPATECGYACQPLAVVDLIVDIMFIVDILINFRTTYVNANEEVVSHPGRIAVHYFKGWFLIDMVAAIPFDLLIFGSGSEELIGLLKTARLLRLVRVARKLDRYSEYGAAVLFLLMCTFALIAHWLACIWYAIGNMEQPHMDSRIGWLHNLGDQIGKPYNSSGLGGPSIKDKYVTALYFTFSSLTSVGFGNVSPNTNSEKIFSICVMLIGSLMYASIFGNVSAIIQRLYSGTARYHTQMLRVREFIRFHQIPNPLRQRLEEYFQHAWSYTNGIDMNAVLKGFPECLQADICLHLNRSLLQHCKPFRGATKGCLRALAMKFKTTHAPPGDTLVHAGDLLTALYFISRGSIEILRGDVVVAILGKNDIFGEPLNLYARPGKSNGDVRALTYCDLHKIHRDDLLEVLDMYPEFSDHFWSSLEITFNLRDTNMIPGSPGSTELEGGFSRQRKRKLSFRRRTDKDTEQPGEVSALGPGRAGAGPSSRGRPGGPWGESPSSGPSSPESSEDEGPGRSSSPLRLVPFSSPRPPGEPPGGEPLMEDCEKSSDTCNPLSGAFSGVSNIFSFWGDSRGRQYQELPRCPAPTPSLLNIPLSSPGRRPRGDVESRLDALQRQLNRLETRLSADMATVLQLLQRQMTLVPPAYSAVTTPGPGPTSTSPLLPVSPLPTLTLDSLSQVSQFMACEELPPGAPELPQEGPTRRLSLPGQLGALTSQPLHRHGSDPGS

SMILES	hERG current change (%, negative = inhibition) at 10uM
CN(Cc1nc(-c2cccs2)no1)CC1COCCO1 (centres unmarked)	1.17%
Cl.N=c1c2c(n(Cc3ccccc3)c3c1CCC3)CCC2	-0.485%
CS(=O)(=O)NCc1nnc(SCC(=O)NC2CCCCC2)n1-c1ccc(F)cc1	11.6%
COc1cc2c3cc1Oc1cc(ccc1O)C[C@@H]1c4c(cc(OC)c(O)c4Oc4ccc(cc4)C[C@H]3N(C)CC2)CCN1C	-37%
COc1ccc(C(=O)C2CN(C)CC2C(=O)c2ccc(OC)cc2)cc1 (centres unmarked)	-57.9%
CCOc1ccc(N2CC(C(=O)NC3CCCC3)CC2=O)cc1 (centres unmarked)	2.11%
COc1ccc(OC)c(NC(=O)COC(=O)c2ccc(OC)c(S(=O)(=O)N3CCCC3)c2)c1	16.9%
CCn1ccnc1CN1CCc2c([nH]c3ccccc23)C1C(C)(C)C (centres unmarked)	-59.7%
CCOC(=O)c1ccc(NC(=O)c2ccc(NC(=O)C3CCCO3)cc2)cc1 (centres unmarked)	17%
COc1ccccc1NC(=O)c1ccc(S(=O)(=O)N(C)c2ccccc2)cc1	-3.47%
COc1ccccc1OCC(=O)NCCS(=O)(=O)N1CCN(c2ccccc2)CC1	-44.4%
CCN(CC)CCn1c(=N)n(CC(O)COc2cccc(C)c2)c2ccccc21.Cl (centres unmarked)	-65.2%
O=C(Nc1ccc(Cl)c(Cl)c1)c1cccnc1	-2.86%
COc1cc2c(cc1OC)CN(C(=O)COc1ccc(C#N)cc1)CC2	-63.4%
COc1cccc(-c2nnc(SCC(=O)OC(C)C)n2Cc2ccco2)c1	-15.3%
O=[N+]([O-])c1ccccc1-c1cc(-c2ccccc2)cc(-c2ccccc2)[n+]1Cc1ccccc1Cl.[O-][Cl+3]([O-])([O-])[O-]	-78.7%
CC(C)/C=C/CN1CCC(Oc2ccc(C(=O)N3CCCC3)cc2)CC1	-35.3%
CS/C(N)=N/S(=O)(=O)c1ccc(NC(C)=O)cc1	17.6%
COc1ccccc1-n1cnnc1SCc1csc(-c2ccccc2)n1	-20.9%
O=S(=O)(c1ccc(NC(=S)N/N=C/c2c3ccccc3cc3ccccc23)cc1)N1CCOCC1	8.09%
O=C(N/N=C/c1cc(Br)cs1)c1ccc2c(c1)OCCO2	10.2%
CN(C)c1ccc(C(=O)/C=C/c2ccccc2)cc1	8.65%

SMILES	hERG current change (%, negative = inhibition) at 10uM
CCOCCCn1c(SCc2nc3ccccc3s2)nc2ccccc2c1=O	-2.07%
Cn1c(CN2CCCCC2)nc2cc(NC(=O)c3ccccc3Cl)ccc21	-8.74%
COc1ccc(C2=NOC(Cn3nc(C(=O)NCC4CC4)cc3-c3ccccc3)C2)cc1 (centres unmarked)	-65%
COc1ccc(Br)c(C(=O)N2CCN(S(=O)(=O)c3cccs3)CC2)c1	-9.75%
On1c(-c2ccc(Cl)cc2)nc2ccccc21	13.9%
COc1ccccc1Nc1nc(N)nc(CN2CC(C)CC(C)C2)n1 (centres unmarked)	-73.8%
O=C1CC(N2CCN(C(c3ccccc3)c3ccccc3)CC2)C(=O)N1 (centres unmarked)	-0.687%
Cc1c(C(=O)N(Cc2ccncc2)CC2CCCO2)oc2c(F)cccc12 (centres unmarked)	-27.1%
COc1cc(OC)cc(C(=O)OCC(=O)NCCCc2ccccc2)c1	12.2%
CCCCNc1c(-c2ccc(OC)c(SC3CCCCC3)c2)nc2cnccn12.O=C(O)C(F)(F)F	-14.4%
CSc1cccc(N2CC(C(=O)NCCC3=CCCCC3)CC2=O)c1 (centres unmarked)	14.1%
COC(=O)N1N=C(c2ccc(Br)cc2)CC1(O)C(F)(F)F (centres unmarked)	-1.71%
COC(=O)c1cc(NS(=O)(=O)c2cccc(Cl)c2)ccc1N1CCOCC1	2.66%
O=C(NCC1CCCCC1)c1cc(S(=O)(=O)N2CCCCC2)ccc1N1CCOCC1	-7.89%
COc1cccc(C(C(=O)NCC2CCCO2)N(C(=O)Cn2nnc3ccccc32)c2ccc(NC(C)=O)cc2)c1OC (centres unmarked)	6.49%
CSc1ncc(CN2CCCC(C(=O)c3ccccc3SC)C2)cn1 (centres unmarked)	-65.1%
COc1cc(OC)cc(C(=O)N2CCN(c3ccccc3F)CC2)c1	-11.6%
O=C(COCC(=O)N/N=C/c1ccccc1F)N/N=C/c1ccccc1F	-54.8%
COc1ccc(Cl)cc1Nc1nc(NCCO)nc(N2CCCCC2)n1	-3.45%
COc1ccccc1CNC(=O)Cn1cnnn1	14.5%
CCOc1ccc(N2C(=O)CC(N3CCN(c4ccccc4F)CC3)C2=O)cc1 (centres unmarked)	6.59%
O=c1nc2n(c3c4c(sc13)CCC4)CCC2	5.51%

SMILES	hERG current change (%, negative = inhibition) at 10uM
COCCn1c(C)cc(C(=O)CSc2ccc(NC(C)=O)cc2)c1C	12.4%
CC(=O)Nc1cccc(NC(=O)CSc2nc(=O)n(CCN3CCOCC3)c3c2CCC3)c1	-2.96%
N#CC1=C(N)OC(c2ccccc2)=C(C#N)C1c1ccc2c(c1)OCO2 (centres unmarked)	14.3%
O=C(NCCc1ccc(Cl)cc1)C(=O)c1c[nH]c2ccccc12	-10.8%
CCOc1ccc(Nc2nc(N)nc(CCl)n2)cc1	-8.2%
CCCCN(C)Cc1c(C)[nH]c2c(Cl)cccc2c1=O	-38.7%
CCCCCCN1C=CC=C/C1=C\C=C(C#N)C#N	-71.1%
CSc1ccc(C(=O)C2CCCN(C(=O)c3ccc(C)nc3)C2)cc1 (centres unmarked)	-22.4%
CCSc1nnc(NC(=O)[C@@H](NC(=O)c2ccccc2F)C(C)C)s1	-8.27%
CC(=O)Nc1cccc(NC(=O)CSc2nc(=O)n(CCN3CCOCC3)c3c2CCCC3)c1	0.233%
O=C(c1ccc(Cl)cc1)N1CCN(C(=O)c2ccco2)CC1	-21%
CC(C)c1ccc(NC(=O)CN2C(=O)NC3(CCCC3)C2=O)cc1	5.63%
CCCCc1nc(Cl)c(C#N)c2c1CSC(C)(C)C2	-13.1%
CCN(CCCNC(=O)C1CCC(=O)N1Cc1ccc(F)cc1)c1cccc(C)c1 (centres unmarked)	-18.3%
CCOC(=O)N1CCN(C(=O)CSc2ccc(-c3ccncc3)nn2)CC1	-0.414%
CCc1cc2cccc(C)c2nc1SCC(=O)N1CCN(C(=O)c2ccco2)CC1	-54.4%
C=CCNC(=S)N/N=C(\C)c1cccnc1	0.787%
O=C(C1CCCN(S(=O)(=O)c2ccccc2)C1)N1CCN(c2ccc(F)cc2)CC1 (centres unmarked)	-75.7%
COc1ccc(Cn2c(=S)[nH]c3cc(C(=O)N4CCCCC4)ccc3c2=O)cc1	13.3%
COc1ccccc1OCC(=O)Nc1c2c(nn1-c1ccccc1)CS(=O)(=O)C2	-8.22%
O=C(CSc1nc2ccccc2s1)N1N=C(c2cccs2)CC1c1ccc(F)cc1 (centres unmarked)	0.782%
OCC1(Cc2ccccc2)CCN(Cc2ccc(-c3ccco3)cc2)CC1	-66.6%

SMILES	hERG current change (%, negative = inhibition) at 10uM
CCC(CO)Nc1nc(CN2CCCCC2)nc2scc(-c3ccccc3)c12 (centres unmarked)	-68.2%
O=c1cc(CN2CCCCC2)nc(C2CC2)[nH]1	-2.2%
Cc1c(C(=O)O)sc2c1c(=O)n(Cc1ccccc1)c(=O)n2C	23.2%
CC(NS(=O)(=O)c1ccc(NC(=O)N2CCCCC2)cc1)c1ccccc1 (centres unmarked)	3.56%
O=C(c1ccc(OC2CCN(CCO)CC2)cc1)N1CCCC1	18.1%
COc1ccc(/C=C2/SC(=S)N(CCCC(=O)Nc3cccc(O)c3)C2=O)cc1	9.11%
O=C(CN1CCC(C(=O)c2ccc(Cl)cc2)CC1)Nc1ccc2c(c1)OCCO2	-44.9%
O=C(NC(=S)Nc1nc(-c2ccc([N+](=O)[O-])cc2)cs1)c1ccco1	16.5%
O=C(CN1CCN(Cc2cccc(F)c2)CC1)Nc1ccccc1F	-55.9%
COc1ccc(CN(C)C(C)C(=O)N(C)CC(=O)Nc2ccc(C)cc2)cc1F (centres unmarked)	-57.1%
COC(=O)c1[nH]c2ccccc2c1NC(=O)CN1CCN(C(=O)c2ccco2)CC1	-32.8%
Cc1sc2c(c1C)C(O)=C(C(=O)Nc1ccccc1)S(=O)(=O)N2C	4.91%
COc1ccc(S(=O)(=O)Cc2ccc(C(=O)NCCc3cc(OC)ccc3OC)o2)cc1	-39.6%
CN1CCc2cc3c(cc2[C@H]1[C@@H]1OC(=O)c2c1ccc1c2OCO1)OCO3	7.02%
CCOC(=O)C1(CCCc2ccccc2)CCN(C(=O)Cn2nc(C)nc2C)CC1	-24.6%
CC[C@H](C)[C@H](NC(=O)OCc1ccccc1)C(=O)OCC(=O)N(C)CC(=O)Nc1ccccc1Cl	-64.5%
COc1ccc(-c2nnnn2C)cc1S(=O)(=O)NCc1ccccc1	-13.9%
Cc1ccc(C)c(Cn2nnc3c(=O)[nH]c(C4CCCN(C(=O)c5ccco5)C4)nc32)c1 (centres unmarked)	-38.3%
CCc1nnc(NC(=O)CCC(=O)NC2CCCC2)s1	-3.36%
COc1ccccc1N1CCN(C2CCN(C(=O)COc3ccccc3)CC2)CC1	-25.4%

Source: article PMC4336329 (PLoS ONE, 2015)
